Assay results reported in the supplement of paper PMC4022240.
± gives the standard deviation.

How the values were obtained:
Test in all cases: peptide microarray binding signal (635 nm), min-max normalized on array (fraction of array maximum); higher = stronger binding
Conditions in all cases: peptide region: H2B 17-29
[1] = molecular target: T1, HaloTag-ATRX ADD domain (163-292)
T1 chain: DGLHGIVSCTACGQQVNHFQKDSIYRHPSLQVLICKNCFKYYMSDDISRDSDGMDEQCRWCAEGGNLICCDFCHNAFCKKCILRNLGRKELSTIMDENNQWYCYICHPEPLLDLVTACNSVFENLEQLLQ
Protocol: (§1)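 Histone 13-mer peptides were synthesized as cellulose conjugates with a C-terminal 20-atom PEG linker and printed in triplicate on nitrocellulose. The sequence given is the unmodified backbone; PTMs (Kme1/2/3, Kac, Sph/Tph, Rme/Rme2a/Rme2s, Rcit) are listed in the label and the 'peptide modifications' condition. Slides were probed at 4 °C for 1 h with biotin-labelled (HQ)5-HaloTag reader fusions (ATRX-ADD, ING2-PHD) then streptavidin-Alexa647, or with rabbit histone antibodies then anti-rabbit Alexa647. The mean 635 nm signal of the triplicate spots was scaled 0-1 between the lowest and highest values on each array.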

[2] = molecular target: HaloTag-ING2 PHD (mouse Ing2 200-280)
Protocol: as §1

[3] = molecular target: anti-H3K4me3 antibody ab8580
Protocol: as §1

[4] = molecular target: anti-H3K9me3 antibody ab8898
Protocol: as §1

[5] = peptide modifications: H2BK20ac H2BK27ac H2BK28ac, binder concentration: 1:2,000 dilution
[6] = peptide modifications: H2BK20ac H2BK27ac H2BK28ac, binder concentration: 1:10,000 dilution
[7] = binder concentration: 1:2,000 dilution
[8] = binder concentration: 1:10,000 dilution
[9] = peptide modifications: H2BK23ac H2BK24ac H2BK28ac, binder concentration: 1:2,000 dilution
[10] = peptide modifications: H2BK23ac H2BK24ac H2BK28ac, binder concentration: 1:10,000 dilution
[11] = peptide modifications: H2BK20ac H2BK23ac, binder concentration: 1:2,000 dilution
[12] = peptide modifications: H2BK20ac H2BK23ac, binder concentration: 1:10,000 dilution
[13] = peptide modifications: H2BK20ac H2BK28ac, binder concentration: 1:2,000 dilution
[14] = peptide modifications: H2BK20ac H2BK28ac, binder concentration: 1:10,000 dilution

AVTKAQKKDGKKR [H2B 17-29 A V T Kac A Q K K D G Kac Kac R]
peptide microarray binding signal ([1]; peptide modifications: H2BK20ac H2BK27ac H2BK28ac, binder concentration: 50 nM): 0.00398 ± 4.1e-05 | peptide microarray binding signal ([1]; peptide modifications: H2BK20ac H2BK27ac H2BK28ac, binder concentration: 500 nM): 0.00567 ± 0.00013 | peptide microarray binding signal ([2]; peptide modifications: H2BK20ac H2BK27ac H2BK28ac, binder concentration: 10 nM): 0.003819 ± 3.5e-05 | peptide microarray binding signal ([2]; peptide modifications: H2BK20ac H2BK27ac H2BK28ac, binder concentration: 100 nM): 0.00404 ± 0.00021 | peptide microarray binding signal [3, 5]: 0.000812 ± 0.00014 | peptide microarray binding signal [3, 6]: 0.00114 ± 1.2e-05 | peptide microarray binding signal [4, 5]: 0.0005135 ± 4.8e-06 | peptide microarray binding signal [4, 6]: 0.00075 ± 7.9e-06

AVTKAQKKDGKKR [H2B 17-29 A V T K A Q K K D G K K R]
peptide microarray binding signal ([1]; binder concentration: 50 nM): 0.00972 ± 0.00026 | peptide microarray binding signal ([1]; binder concentration: 500 nM): 0.0111 ± 0.00017 | peptide microarray binding signal ([2]; binder concentration: 10 nM): 0.0152 ± 0.0002 | peptide microarray binding signal ([2]; binder concentration: 100 nM): 0.00666 ± 0.00025 | peptide microarray binding signal [3, 7]: 0.0021 ± 7.2e-05 | peptide microarray binding signal [3, 8]: 0.00428 ± 3.3e-05 | peptide microarray binding signal [4, 7]: 0.00118 ± 1.6e-05 | peptide microarray binding signal [4, 8]: 0.00421 ± 8.6e-05

AVTKAQKKDGKKR [H2B 17-29 A V T K A Q Kac Kac D G K Kac R]
peptide microarray binding signal ([1]; peptide modifications: H2BK23ac H2BK24ac H2BK28ac, binder concentration: 50 nM): 0.0036 ± 3.9e-05 | peptide microarray binding signal ([1]; peptide modifications: H2BK23ac H2BK24ac H2BK28ac, binder concentration: 500 nM): 0.00652 ± 0.00023 | peptide microarray binding signal ([2]; peptide modifications: H2BK23ac H2BK24ac H2BK28ac, binder concentration: 10 nM): 0.00561 ± 8.2e-05 | peptide microarray binding signal ([2]; peptide modifications: H2BK23ac H2BK24ac H2BK28ac, binder concentration: 100 nM): 0.00822 ± 0.00014 | peptide microarray binding signal [3, 9]: 0.00143 ± 0.00012 | peptide microarray binding signal [3, 10]: 0.00217 ± 0.00011 | peptide microarray binding signal [4, 9]: 0.000544 ± 2.3e-05 | peptide microarray binding signal [4, 10]: 0.00098 ± 1.7e-05

AVTKAQKKDGKKR [H2B 17-29 A V T Kac A Q K Kac D G K K R]
peptide microarray binding signal ([1]; peptide modifications: H2BK20ac H2BK23ac, binder concentration: 50 nM): 0.00342 ± 3.7e-05 | peptide microarray binding signal ([1]; peptide modifications: H2BK20ac H2BK23ac, binder concentration: 500 nM): 0.00562 ± 0.00013 | peptide microarray binding signal ([2]; peptide modifications: H2BK20ac H2BK23ac, binder concentration: 10 nM): 0.00651 ± 0.00014 | peptide microarray binding signal ([2]; peptide modifications: H2BK20ac H2BK23ac, binder concentration: 100 nM): 0.00468 ± 0.0004 | peptide microarray binding signal [3, 11]: 0.00213 ± 0.0003 | peptide microarray binding signal [3, 12]: 0.000685 ± 1.5e-05 | peptide microarray binding signal [4, 11]: 0.000544 ± 1.7e-05 | peptide microarray binding signal [4, 12]: 0.000865 ± 9e-06

AVTKAQKKDGKKR [H2B 17-29 A V T Kac A Q K K D G K Kac R]
peptide microarray binding signal ([1]; peptide modifications: H2BK20ac H2BK28ac, binder concentration: 50 nM): 0.00245 ± 3.9e-05 | peptide microarray binding signal ([1]; peptide modifications: H2BK20ac H2BK28ac, binder concentration: 500 nM): 0.00848 ± 0.00061 | peptide microarray binding signal ([2]; peptide modifications: H2BK20ac H2BK28ac, binder concentration: 10 nM): 0.00328 ± 6.2e-05 | peptide microarray binding signal ([2]; peptide modifications: H2BK20ac H2BK28ac, binder concentration: 100 nM): 0.00446 ± 0.00022 | peptide microarray binding signal [3, 13]: 0.00126 ± 0.00023 | peptide microarray binding signal [3, 14]: 0.000799 ± 8.3e-06 | peptide microarray binding signal [4, 13]: 0.000393 ± 7.7e-06 | peptide microarray binding signal [4, 14]: 0.000461
